Results as given in PubChem BioAssay AID540317 (National Center for Advancing Translational Sciences (NCATS), 2011).
Out of some 390,000 compounds screened, about 2,200 (0.56%) were called active. Roughly 3% stayed inconclusive and do not appear here. The sample holds actives, similar compounds and a random draw of the others, so the mix is not that of the screen. Calls come from the whole dose curve; as a rule, active = well fitted inhibition curve with a large enough effect; inconclusive = small, poorly fitted or top-dose-only effect; inactive = no such curve, though single readings can be large or run the other way.

target: Chromobox protein homolog 1 (Homo sapiens) (UniProt P83916); test: HTS for Inhibitors of HP1-beta Chromodomain Interactions with Methylated Histone Tails; conditions: AlphaScreen HP1-beta / biotin-H3K9me3 peptide binding; series mostly up to 114 µM; activity change, negative = inhibition: at the top concentration; note: nearly all actives have a fitted effect of over 70% in size
Excerpt: As our understanding of epigenetics expands, it is becoming clear that players in this field are potential targets for drug development. This area of epigenetic therapy has established applications for the treatment of cancer and neurological diseases. We have been involved in this field for a number of years and have performed high-throughput screens to identify the first small molecule inhibitors of protein methyltransferases. These methyltransferases target multiple substrates, and thus regulate many arms of an epigenetic pathway. The methylation of different substrates often generates docking sites for effector proteins that harbor binding domains (chromo, tudor, PHD, MBT and ANK repeats). It has been proposed that the binding sites generated for different proteins by these post-translational modifcations mediate downstream effects on chromatin. Consistent with this theory, di- and tri-methylation of histone H3K9 facilitates the binding of heterochromatin protein HP1. The HP1 protein harbors a chromodomain that is responsible for the methyl-dependent interaction between HP1 and lysine 9 of histone H3. HP1 was first described in flies as a heterochromatin associated protein that can regulate gene silencing. It harbors a chromodomain that binds H3K9me3. In addition, it harbors a chromoshadow domain that interacts with a large number of proteins that are involved in heterochromatin formation and gene repression. There are three highly related HP1 isoforms. All three variants are associated with pericentric heterochromatin and it is not clear whether they have specific or redundant functions. MPP8 is also involved in the repression of gene in euchromatic regions (unpublished data) and like HP1 its chromodomain binds H3K9me3. MPP8 harbors an ankyrin repeat region that is likely involved in binding and recruiting interacting proteins with transcriptional repressive function, much like the chromoshadow domain of HP1 does. We hypothesize that by inhibiting specific protein-protein interactions we will be able to develop compounds that block a single arm of an epigenetic pathway. The specificity attained by blocking a single protein-protein interaction will be far greater than that attained by blocking the enzyme that regulates one of many interactions. Low-affinity protein-protein interactions (Kd in the single- to double-digit micromolar range) such as those discussed here have been very difficult to assay by traditional techniques such as fluorescence polarization or fluorescence resonance energy transfer. We have developed a sensitive chemiluminescence-based assay (Quinn, et al. 2009), which serves as the starting point for this project. The following is a validation assay to identify lead compounds that can block methyl-dependent protein-protein interactions (specifically HP1-beta), which can be used as probes to analyze these methyl-driven interactions and perhaps even developed into targeted epigenetic therapies. NIH Chemical Genomics Center [NCGC] NIH Molecular Libraries Probe Centers Network [MLPCN] MLPCN Grant: DA031087 Assay Submitter (PI): Mark Bedford, University of Texas, Medical Anderson Cancer Center, TX
To each well, 2 uL of HP1-beta protein (final 50 nM) and 1 uL biotinylated histone peptide trimethylated at Lys9 [b-H3(1-18)K9me3] (final 50 nM) was added in 1x PBS buffer, pH 7.4, containing 0.01% Tween-20 using a nanoliter dispenser. Formation of a protein-peptide complex proceeded at room temperature for 30 min. A Kalypsys pin-tool was employed to transfer 23 nL of library compound solution in DMSO to each well. Aurintricarboxylic acid (ATA) was used as an intraplate control with a 12-point titration in duplicate. Following a 30 min incubation of the protein-peptide complex with compounds at room temperature, a mixture of 40 ug/mL each streptavidin-coated donor and nickel chelate acceptor AlphaScreen beads (final 10 ug/mL) was added in a 1 uL dispense for a final volume of 4 uL. […]
Potency is the fitted concentration of half-maximal effect.

Chromobox protein homolog 1 (Homo sapiens), sequence (P83916 whole entry, looked up): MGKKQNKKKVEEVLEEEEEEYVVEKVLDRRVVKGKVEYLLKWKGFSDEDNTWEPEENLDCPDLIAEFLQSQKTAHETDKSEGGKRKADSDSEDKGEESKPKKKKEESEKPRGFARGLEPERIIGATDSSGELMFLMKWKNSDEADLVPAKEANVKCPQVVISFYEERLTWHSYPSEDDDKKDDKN

Activity change, negative = inhibition, inactive:
COc1ccc(S(=O)(=O)Nc2cccc3cccnc23)c(N)c1 13%, COc1ccc(Cl)cc1NC(=O)CN(C)C(=O)CNC(=O)C12CC3CC(CC(C3)C1)C2 9.71%, Cc1ccc(C(=O)Nc2nc(-c3ccccc3)ns2)cc1 51.4%, Cc1cc(Nc2cc(N3CCN(C)CC3)nc(Sc3ccc(NC(=O)C4CC4)cc3)n2)n[nH]1 9.95%, COc1ccc(CN2CCC(=O)c3ccccc3S2(=O)=O)cc1 34.2%, Cc1ccc(-c2nnc3ccc(SCC(N)=O)nn23)cc1 32%, Cc1c(-c2nsc(NC(=O)c3cccc(Cl)c3)n2)nnn1-c1ccccc1C(F)(F)F 20.1%, COCCNc1ncnc2c1c(-c1ccccc1)cn2-c1ccc(C)c(Cl)c1 28.5%, Cc1cc(C)c(C=NNc2nc3c([nH]2)c(=O)n(C)c(=O)n3C)c(C)c1 8.59% [at 57 µM], O=C(NCc1ccccn1)[C@]1(C(F)(F)F)C[C@H](CCc2ccccc2)CCCO1 21.8%, COc1ccc(S(=O)(=O)NC(C)C(=O)N2CCCCCC2)cc1 (centres undefined) 22.8%, COc1ccc(-c2noc(-c3ccc(N4CCN(c5ccccc5)CC4)c([N+](=O)[O-])c3)n2)cc1OC 41.2%, COc1cccc(CNC(=O)CSc2c3c(nc4cc(Cl)ccc24)CCCC3)c1 47.5%, CCC(C)N1C(=O)S/C(=C/c2ccc(Sc3nc4ccccc4[nH]3)o2)C1=O (centres undefined) 16.7%, COc1ccc(-c2ccc(OC)c(C3C4C=CCC(C)C4C(=O)N3Cc3ccccc3)c2)cc1C (centres undefined) 63.4%, CC(C)Cn1c(=O)c2ccccc2n2c(-c3cccc(Cl)c3)nnc12 -1.29%, COc1ccc(/C=N/n2c(C)cc(C)cc2=O)cc1 17.3%, CCOc1ccc(S(=O)(=O)N2CCN(C(=S)NCC3CCCO3)CC2)cc1 (centres undefined) 28.5%, COc1cccc(C(=O)CC(=O)C(=O)Nc2ccc([N+](=O)[O-])cc2C)c1 22.1%, O=C1Cc2cc(S(=O)(=O)Nc3ccc(OC(F)(F)F)cc3)cc3c2N1CCC3 43.4%, CCOc1cccc(CC(=O)N2CCc3c([nH]c4ccccc34)C2c2ccc(F)cc2)c1OCC (centres undefined) -8.88% [at 57 µM], CC1(C)C/C(=N/Nc2ccc([N+](=O)[O-])cc2[N+](=O)[O-])C(C)(C)O1 -6.49%, Cc1cc2c(cc3c(SCc4cccc(Cl)c4)nnc(C)n32)o1 -21.8%, NS(=O)(=O)c1cc(C(=O)OCC(=O)NNC(=O)c2ccccc2)ccc1Cl 20.8%, CCOC(=O)C1=C(NC(=S)NC(=O)c2ccccc2)c2ccccc2CC1(C)C -12.5%, COc1ccc(CCNC(=O)c2ccc(CSCc3ccc(C)cc3)o2)cc1OC -13.4%, Cc1cc(C)cc(C(=O)N2CCN=C2SCc2ccc([N+](=O)[O-])cc2)c1 -0.188%, O=C(NCc1ccc2c(c1)CCN2C(=O)c1ccccc1)Nc1cc(F)ccc1F -2.95% [at 57 µM], COc1ccc(OCCCn2c(C3CC(=O)N(c4ccc(F)cc4)C3)nc3ccccc32)cc1 (centres undefined) 23%, CCOC(=O)c1c(C)n(S(=O)(=O)c2ccc(C)cc2C)c2ccc(NS(=O)(=O)c3ccc(C)cc3C)cc12 17.2%, COC(=O)c1scc(-c2ccc(C)cc2)c1S(=O)(=O)Nc1cc(Cl)c(OC)cc1OC 15.8%, CCOC(=O)c1ccccc1NC(=O)c1sc2nc(-c3ccc(F)cc3)cn2c1C 13.2% [at 57 µM], COc1ccc(CNC(=O)CCc2c(C)nn(-c3ccc(N4CCCC4)nn3)c2C)cc1 59.8%, COc1ccc(Cl)cc1NC(=O)c1sc2nc3c(cc2c1N)CN(C)CC3 16.1%, COc1ccc(CCNC(=O)c2ccc(-n3c(C)cc4c3CCCC4)cc2)cc1OC 10.2%, CCN1CCN(c2cc(C)c3cc(NC(=O)c4cc(Cl)ccc4OC)ccc3n2)CC1 10.9%, COC(=O)c1ccc(NC(=O)CCc2c(C)nn(-c3ccc(N4CCCC4)nn3)c2C)cc1 39.1%, Cc1cccc(N2CCN(C(=O)Cn3ncc4c5ccccc5n(C)c4c3=O)CC2C)c1 (centres undefined) 36.1%, Cc1ccccc1CNC(=O)c1cccc(NC(=O)c2nsc3ccccc23)c1 27.1% [at 57 µM]

Potency, active:
C=CCn1c(=S)[nH]c2scc(-c3ccco3)c2c1=O 35.5 µM, Oc1c(CN2CCOCC2)ccc(CN2CCOCC2)c1O 15.8 µM, C=CCN(CC=C)CCOc1ccccc1[N+](=O)[O-] 39.8 µM, COc1ccc(Cl)cc1NC(=O)CN(C)Cc1ccc(OC)c(OC)c1 39.8 µM, COc1cc(/C=N\Nc2nc(-c3cccs3)c(NC(C)=O)s2)ccc1O 22.4 µM, O=C1C(Cl)=C(Oc2ccccc2)C(=O)c2ccccc21 2 µM, COc1cc2c3c(c1)/C(=C1/SC(=S)NC1=O)C(=O)N3C(C)(C)C=C2C 10 µM, COc1ccc(Cl)cc1NC(=O)CCS(=O)(=O)c1ccc(Br)cc1 12.6 µM, Oc1ccc(CNc2ccccc2O)cc1 50.1 µM, CCN1/C(=C/C(=S)Nc2ccccc2)Sc2ccccc21 50.1 µM
